Screening data deposited in PubChem BioAssay by National Center for Advancing Translational Sciences (NCATS).
IL-1B inflam inh: inflammasome signaling inhibition, IL-1 beta readout; THP-1 LPS/ATP IL-1B secretion, AlphaLISA, 16 h; stronger effect = lower value; activity change, % at 57.5 µM; actives 4.7% (n = 360,000); AID 743279; in the data active = activity change below about -50%; inconclusive = mostly about -30% to -49%
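Secreted IL-1B measured by AlphaLISA bead assay after 16 h compound exposure of THP-1 cells; compounds (final up to 57.5 uM) added 1 h before LPS (250 ng/mL) and ATP (1.25 mM) stimulation; lower signal means less secretion.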
DT40 TDP1 no CPT: qHTS for Inhibitors of human tyrosyl-DNA phosphodiesterase 1 (TDP1): qHTS in cells in absence of CPT | DT40 Tdp1-/- hTDP1 cells, no CPT, ATP luminescence, 48 h | Potency, µM (highest dose often 46.2 µM), for inactives: at the top dose activity change, negative = growth inhibition, hits mostly inhibitors | actives 15% (n = 420,000) | AID 686978, 2013; note: potency is the fitted concentration of half-maximal effect; nearly all actives have a fitted effect of over 55% in size
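Growth of hTDP1-complemented DT40 Tdp1-knockout cells is measured by ATP luminescence after at least 48 hr compound exposure at 37 °C, with DMSO substituting for the 20 nM CPT used in the parallel screen.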
TDP1 cell CPT: growth inhibition of DT40 Tdp1-/-;hTDP1 cells with camptothecin (screen for TDP1 inhibitors); chicken DT40 Tdp1-/-;hTDP1 cells + 20 nM CPT, ATP luminescence, 48 h; Potency, µM (titrated, usually from 46.2 µM), for the others: at the highest dose activity change, negative = growth inhibition, hits mostly inhibitors; actives 12% (n = 420,000); AID 686979; note: potency is the fitted concentration of half-maximal effect; nearly all actives have a fitted effect of over 55% in size
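Chicken DT40 Tdp1-/- cells stably complemented with human TDP1 were seeded at 400 cells/well in medium containing 20 nM camptothecin, exposed to pin-transferred compounds, and grown at 37 °C for at least 48 hr. Viability was read as ATP luminescence.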
HT1080 IDH1KD tx: toxicity to HT-1080 IDH1 knockdown cells (counter line); AID 686971; Potency, µM (top dose mostly 46.1 µM), for the others: at the top dose activity, negative = toxicity, actives largely listed as cytotoxic; HT-1080 IDH1 knockdown viability, ATP luminescence, 48 h; actives 2% (n = 360,000);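 note: potency is the fitted concentration of half-maximal effect; 0% = DMSO wells and -100% = cell-free medium wells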
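Assay cells: HT-1080 with IDH1 knockdown, 750 per well, RPMI/5% FBS. Exposure: 48 h at 37 °C following 2 h pre-incubation. Read: CellTiter-Glo luminescence; fitted concentration-response, curve class assigned.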
HT1080-NT tox: kills 2HG-producing HT-1080-NT fibrosarcoma cells; Potency, µM (doses to about 46.1 µM), for inactives: at the top dose activity, negative = less viability, most hits filed as cytotoxic; actives 1.6% (n = 360,000); HT-1080-NT fibrosarcoma viability, CellTiter-Glo ATP luminescence, 48 h;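 note: NT is the 2HG producing partner of a matched IDH1 knockdown line; potency is the fitted concentration of half-maximal effect; 0% = DMSO-treated cells and -100% = media-only wells without cells; nearly all actives have a fitted effect of over 55% in size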
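Compounds were tested in concentration-response format on HT-1080-NT cells for 48 hours at 37 degrees C. Cell viability came from CellTiter-Glo luminescence; curves were classified by r2, response magnitude and activity.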
An asterisk follows results filed as active; ? = inconclusive; · = not tested or not shown; [ ] = dose if it differs, or a comment. In the library only some 19% were active in any assay of this set; here they are far more common. Unless noted, calls come from the whole dose curve; as a rule, active = well fitted curve in the direction sought with a large enough effect; inconclusive = small, poorly fitted or top-dose-only effect, or another doubt; inactive = no such curve, though single readings can be large; an effect the other way counts as inactive or inconclusive. Unless noted, % is set by controls: 0 for no effect and ±100 for the full control effect.

SMILES | IL-1B inflam inh | DT40 TDP1 no CPT | TDP1 cell CPT | HT1080 IDH1KD tx | HT1080-NT tox
O=C1Nc2ccc3c(c2C1=Cc1cc2c(cc1Br)OCO2)OCO3 | -13 | 4.6µM* | 3.3µM* | 2% | ?
CCOC(=O)c1cnc(SC)nc1Oc1cccc(NC(=O)c2ccc(C)cc2)c1 | 25 | 15µM* | ? | 10%[9.24 µM] | 13%
CN(c1ccccc1)S(=O)(=O)c1ccc(Cl)c(C(=O)OCC(=O)c2c(N)n(C)c(=O)n(C)c2=O)c1 | 16 | ? | 23µM* | -13% | -16%
COc1ccc(CNC(=O)C(=O)NCCC2CCCCN2S(=O)(=O)c2ccc(C)cc2)cc1 (centres undefined) | -11 | 26µM* | 16µM* | 0% | -7%
COc1ccccc1CNc1ncncc1-c1cccc(C#N)c1 | · | -17% | -16% | · | ·
CCOC(=O)C1CCN(C(=O)CSc2ccccc2Cl)CC1 | 36 | 2% | 10% | 0% | 2%
COc1ccc(C2NC(c3ccc4c(c3)OCO4)=CC(c3ccccc3O)N2)cc1OC (centres undefined) | · | 18µM* | 13µM* | · | ·
O=C(Cc1ccc(Br)cc1)Nc1cccc(S(=O)(=O)N2CCOCC2)c1 | 0 | -23% | -8% | -2% | -1%
O=C(Nc1nccs1)c1cn(-c2ccccc2)nc1-c1ccccc1 | -63* | ? | ? | ? | -7%
COc1ccccc1N1CCN(C2CCCCC2NS(=O)(=O)c2ccccc2)CC1 (centres undefined) | -27 | 16µM* | 21µM* | -6% | -2%
OC(c1ccc2c(c1)CN(Cc1cccc3nccnc13)CCO2)C1CCCCC1 (centres undefined) | · | -19% | 6% | · | ·
COc1ccc(OC)c(C(O)c2ncc(-c3ccccc3OC)[nH]2)c1 (centres undefined) | 9 | ? | ? | 3% | 5%
Cc1cc(C)nc(SCC(=O)NC2CCCCC2C)n1 (centres undefined) | 23 | -9% | 19% | 8% | 17%
CCOc1ccc(NC(=O)NCCN2CCN(c3cc(Cl)ccc3C)CC2)cc1 | · | ? | 21µM* | · | ·
CCc1nc2c(OCc3cc(Cl)cc(Cl)c3)cccn2c1N(C)C(=O)c1ccc(OC)cc1 | ? | 16µM* | 18µM* | ? | ?
COc1cccc(/C=N/NC(=S)NC2CC3CCC2C3)c1OC (centres undefined) | 8 | 21µM* | ? | -1% | 5%
O=C(NCc1ccncc1)c1cnn(-c2nccc(-c3cccs3)n2)c1C1CC1 | · | -11% | -7%[9.04 µM] | · | ·
COc1ccc(C(C(=O)NC2CCCC2)N(C(=O)c2snc(C(N)=O)c2N)c2cccc(O)c2)cc1 (centres undefined) | -4 | 13µM* | ? | -7% | ?
CC(C)(C)OC(=O)N1CCC(c2c(C(=O)N3CCN(c4ccccn4)CC3)cnn2-c2cccc(F)c2)CC1 | · | 16µM* | 18µM* | · | ·
O=C(NC1CC1)c1cc(=S)[nH]c2ccccc12 | 13 | -7% | -16% | 10% | 9%
Cc1ccc(S(=O)(=O)N2CCCCC2)cc1 | -1 | 2% | -1% | -1% | -2%
CS(=O)(=O)c1ccc(-c2csc(C(O)(c3ccccc3)C(F)(F)F)n2)cc1 (centres undefined) | 1 | ? | ? | 0% | -7%
COC(=O)c1ccccc1NC(=O)c1cccc(NC(=O)c2ccc(Br)o2)c1C | -24 | 1.8µM* | 2.9µM* | 10µM* | 13µM*
COc1cc(SC)ccc1C(=O)OCc1nc2ccsc2c(=O)[nH]1 | -4 | 9.2µM* | 8.2µM* | -1% | 0%
CN(Cc1ccc(F)cc1)C(=O)c1cccc(OCc2ccccc2)c1 | -54* | ? | ? | -8% | -13%
SMILES | IL-1B inflam inh | DT40 TDP1 no CPT | TDP1 cell CPT | HT1080 IDH1KD tx | HT1080-NT tox
CCCCN1C[C@H](C)[C@@H](CC(=O)NC)C1=O | -7 | -6% | 0% | -4% | 0%
CCc1cn(C2CC(O)C(CO)O2)c(=O)[nH]c1=O (centres undefined) | 33 | -28% | ? | 7% | 3%
Cn1ccnc1SCC(=O)Nc1ccc(SC(F)F)cc1 | -20 | ? | -24% | 7% | 22%
CSc1cccc(NC(=S)N(CCCN2CCCC2)Cc2cccn2Cc2ccc(Cl)cc2)c1 | ? | 9.2µM* | ? | ? | 18µM*
CCC(=O)N(CCC(Cc1ccccc1)c1ccco1)Cc1ccco1 (centres undefined) | -29 | 15µM* | 18µM* | -11% | -7%
Cc1ccc(-n2[nH]c(C)c(C=Nc3ccc4[nH]c(=O)[nH]c4c3)c2=O)cc1C | -18 | 21µM* | ? | 23µM* | 23µM*
CC(C)NC(=O)c1cc(C2CCCCN2S(=O)(=O)c2ccc(C#N)cc2)on1 (centres undefined) | -20 | -24% | -5% | 6% | -1%
COC(=O)[C@H]1C[C@H](OC(=O)NCC2CCCCC2)[C@@]2(O)CN(S(=O)(=O)c3ccc(C)cc3)CC2[C@H]1C(=O)OC (some centres undefined) | ? | ? | ? | ? | 1%
COCCN(C(=O)COC(=O)CCOc1ccccc1C)c1c(N)n(Cc2ccccc2)c(=O)[nH]c1=O | 7 | -5% | -10% | 2% | 0%
Cn1c(SCc2ccccc2)nnc1C1CCCN(Cc2cccc3ncccc23)C1 (centres undefined) | · | -27% | ? | · | ·
CNC(=O)c1c(NC(=O)c2ccc(S(=O)(=O)N3CCCCC3)cc2)sc2c1CCN(C(C)C)C2 | 33 | ? | ? | -25% | -23%
O=C(Nc1cc(Cl)ccc1N1CCOCC1)c1ccc(F)c(S(=O)(=O)N2CCOCC2)c1 | 8 | ? | ? | -2% | -8%
COc1ccccc1C(=O)Nc1c(C(=O)NC(C)(C)C)oc2ccccc12 | · | 23µM* | ? | · | ·
NC(=O)c1cc([N+](=O)[O-])c(Cl)cc1NCc1ccccn1 | -7 | 26µM* | ? | -3% | 2%
O=C(COC(=O)c1ccc(F)c([N+](=O)[O-])c1)NC(=O)NCc1ccccc1 | -99* | ? | 21µM* | -17% | -18%
FC(F)(F)c1ccc(-c2noc(-c3ccccc3Br)n2)cc1 | · | ? | 16µM* | · | ·
CN(C)CCCNC(=O)c1cc2sc3ccccc3c2s1 | -118* | ? | ? | 18µM* | 18µM*
CC1(Cc2ccccc2Cl)C(=O)Nc2c(Cl)ccc(Cl)c21 (centres undefined) | 37 | ? | ? | ? | ?
Cc1cc(N(C)C)cc(C)c1N=Nc1cc[n+]([O-])cc1 | 6 | ? | ? | -7% | -15%
